PubChem BioAssay AID2094 (Broad Institute, 2009)
Out of some 300,000 compounds screened, about 1,200 (0.4%) were called active. The sample holds actives, similar compounds and a random draw of the others, so the mix is not that of the screen. Values without a mark were called inactive. No stated cut-off is given here; in the data, active means activity change below about -75% (passing the limit was not always enough); inconclusive means no clear call, values can overlap the other calls.

Experiment: Vibrio harveyi AI-2 quorum sensing modulators, primary screen, JMH597 strain, luminescence/OD600 ratio (AID 2094);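 further: luminescence divided by OD600 gain over 9 h not by final OD600 alone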
Conditions: Vibrio harveyi JMH597 AI-2 luminescence/OD600 ratio, 9 h; at 7.5 µM; active compounds read low; 0 = neutral-control median; strain lacks LuxN and CqsS sensors

SMILES	activity change
COC(=O)c1ccc(CSc2nncn2N)cc1	26.7%
O=C1CCCc2nn(-c3ccccc3)nc21	8.67%
Cc1ccc(OCc2cc(C(=O)N(C)CCn3ccnc3C)no2)cc1C	14.9%
Cc1ccccc1OCC(=O)Nc1ccc2c(c1)ncn2C	27.2%
O=C(/C=C/c1ccc(Cl)c([N+](=O)[O-])c1)c1ccc(O)cc1	-37.5%
O=C(Cc1ccc(F)cc1)N/N=C/c1ccc2c(c1)OCO2	14.4%
O=S(=O)(c1ccc(Cl)cc1)N1CCCN(c2ccc(C(F)(F)F)cn2)CC1	6.59%
COc1ccccc1/C=C/C=N/n1c(-c2ccc(Cl)cc2Cl)n[nH]c1=S	-0.967%
COc1cc(NC(=O)c2ccccc2NS(=O)(=O)c2ccc(Cl)s2)cc(OC)c1	26.9%
Cc1cccc(CCNS(=O)(=O)c2ccc3c(c2)NC(=O)CO3)c1	-59.5%
COc1ccc(/C(N)=N/OC(=O)Cc2ccccc2)cc1	-87.5% (active)
CC(=O)c1nn(-c2ccc(C)cc2)cc1C(=O)c1cccc(Br)c1	14.3%
Cc1ccc(C(=O)N2CCN(S(=O)(=O)N3CCOCC3)CC2)cc1	14.3%
O=C(NC1CCCCC1)c1ccc(-c2ccc(Cl)cc2)o1	2.19%
COc1ccc(C2N=C(N)N=C(N)N2c2ccccc2)cc1OC (centres undefined)	19.2%
Cc1ccc(NC(=O)C2CCN(S(=O)(=O)c3ccc4c(c3)NC(=O)CO4)CC2)cc1C	-2.55%
CCCCCc1ccc(-c2ccc(C(=O)O)cc2)nc1	-76% (active)
CC(=O)Nc1ccc(NC(=O)COc2ncnc3ccccc23)cc1	-8.91%
O=c1[nH]c(NCCO)nnc1Cc1ccc(Cl)cc1	-1.67%
COC(=O)c1ccc(CSc2nncn2C)cc1	9.24%

SMILES	activity change
C=C(C)c1cccc(C(C)(C)NC(=O)NC2CCCC2)c1	1.39%
COc1cc(C(=S)NCc2ccccc2)cc(Br)c1O	-79.9% (active)
Cn1nccc1C(=O)N1CCCC(C(=O)c2ccc(Oc3ccccc3)cc2)C1 (centres undefined)	-2.94%
Cc1ccc(/C=C/C(=O)Nc2ccc([N+](=O)[O-])c(NC(=O)/C=C/c3ccc(C)o3)c2)o1	34.4%
NC(=O)c1ccc(-c2csnn2)cc1	-13%
CCOc1ccc(/C=N/NC(N)=S)cc1	-94.8% (active)
Cc1nnc(N/N=C/c2ccccn2)[nH]c1=O	-29.7%
CC(C)(C)OC(=O)CNC(=O)c1[nH]cnc1C(=O)N[C@@H](Cc1ccccc1)C(=O)OCc1ccccc1	20.9%
O=c1c2ccccc2c(-c2ccc(Br)cc2)nn1Cc1ccccc1	41.9%
CSCCC(NC(=O)COc1ccccc1)C(=O)OCC(=O)c1cc2ccccc2o1 (centres undefined)	8.03%
CC(=O)Oc1ccc2c(=O)oc(-c3ccc([N+](=O)[O-])cc3)nc2c1	9.78%
COc1ccc(Oc2c(Cl)cnn(-c3ccccc3)c2=O)cc1	8.72%
CCOc1ccc(/C=N/OCC(=O)NCc2cccs2)cc1	5.49%
COC(=O)/C=C\C(=O)Nc1cccc([N+](=O)[O-])c1	-88.2% (active)
CC(C)c1ccc(/C=C/C(=O)NNC(=O)c2cccnc2)cc1	5.1%
Cn1nnnc1SCC(=O)Nc1nc2ccccc2s1	32.4%
CCOC(=O)N1CCN(S(=O)(=O)c2ccc(Br)cc2)CC1	14.3%
CCOC(=O)c1cc(C(C)C)sc1NC(=O)COC(=O)c1nccnc1N	29.5%
O=C(/C=C/c1ccc2c(c1)OCCO2)c1ccc(O)cc1	-84.5% (active)
Cc1cc(CN(C)C(=O)c2cc(COc3ccc(C)c(C)c3)on2)n[nH]1	-90.7% (active)

SMILES	activity change
O=S1(=O)N=C(N(CCO)/N=C/c2ccccc2F)c2ccccc21	15.9%
CC(=O)N(CC(O)CO)c1c(I)c(C(=O)NCC(O)CO)c(I)c(C(=O)NCC(O)CO)c1I (centres undefined)	14.8%
O=C(Nc1nnc(C2COc3ccccc3O2)o1)c1ccc(F)cc1 (centres undefined)	-225% (active)
Cc1nc(CN2CCN(C(=O)CCc3nnc(Cc4c[nH]c5ccccc45)o3)CC2)cs1	18%
O=C(/C=C/c1ccc(F)cc1)NCCNC(=O)/C=C/c1ccc(F)cc1	20.3%
Cc1cc(C)nc(S/C=C/C(=O)c2ccccc2)n1	4.08%
CC1=CC=CC2=N/C(=N\S(=O)(=O)c3ccc(F)cc3F)c3ccccc3CN12	21.6%
O=C(NC(=S)NC1CCCCC1)c1ccc(Cl)cc1	6.82%
CN(C)S(=O)(=O)N1CCC(Oc2cccc(C(=O)NCCCC3CCCC3)c2)CC1	1.44%
O=C(NNC(=S)Nc1ccc(F)cc1)[C@H]1C[C@@H]1c1ccccc1	-11.8%
O=C(O)/C=C/c1ccc2c(c1)OCCO2	6.59%
CC(C)(C)c1ccc(OC2=CS(=O)(=O)c3ccccc32)cc1	-84.2% (active)
O=C(O)c1ccc(S(=O)(=O)N2CCC(Cc3ccccc3)CC2)cc1	38.4%
Oc1ccc(N=Nc2nccs2)c(O)c1	-86.3% (active)
COc1cc(C=O)c(Br)cc1OCC(=O)NCc1ccccc1	15.5%
N#CCSc1nc(-c2ccccc2)nc2ccc(F)cc12	12.5%
O=C(COc1ccc([N+](=O)[O-])cc1)Nc1ccc(N2CCCC2)cc1	44.5%
O=C(/C=C\c1cn(-c2ccccc2)nc1-c1cccs1)N1CCOCC1	28.5%
COc1ccc(C(=O)NNC(=S)NC(=O)c2ccccc2)cc1	-106% (active)
